Shown is part of a subset that was picked to be rich in hits.
Cruzain Triton – blocks cruzain activity in presence of Triton detergent. P25779. Potency, µM, hits mostly inhibitors. purified cruzain, Z-FR-AMC fluorescence, 0.01% Triton. 200,000 tested, 0.43% active. AID 1478; also: nearly all actives have a fitted effect of over 40% in size
Target sequence (P25779 123-467 limits assumed): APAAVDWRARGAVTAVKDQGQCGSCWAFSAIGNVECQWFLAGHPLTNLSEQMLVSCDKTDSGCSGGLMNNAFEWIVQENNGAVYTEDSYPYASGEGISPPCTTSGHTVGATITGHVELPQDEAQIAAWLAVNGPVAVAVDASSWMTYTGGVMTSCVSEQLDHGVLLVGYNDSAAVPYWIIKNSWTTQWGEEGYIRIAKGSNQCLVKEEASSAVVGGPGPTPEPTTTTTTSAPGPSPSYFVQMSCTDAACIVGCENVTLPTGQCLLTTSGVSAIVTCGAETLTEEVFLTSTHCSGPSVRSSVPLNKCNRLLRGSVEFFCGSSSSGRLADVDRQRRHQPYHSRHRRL
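Z-FR-AMC hydrolysis (2 uM substrate) by cruzain (1.5 nM) monitored kinetically at ex 360/em 450 nm after 15 min room-temperature compound exposure; 0.01% Triton X-100, pH 5.5, 5 mM DTT.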
NS1 inh – inhibitors of influenza NS1 protein function; Potency, µM (doses to about 46.1 µM); 270,000 tested, 0.4% active; calls by dose curve; also: actives are rising curves; nearly all actives have a fitted effect of over 50% in size
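A cell-based growth assay was used: compounds that relieve NS1-induced slow growth of budding yeast raise OD600. Assay medium was yeast nitrogen base with ammonium sulphate and -URA supplement, pH 6.0, with 2% galactose.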
Cruzain noTriton – blocks cruzain activity in detergent-free assay; 200,000 tested, 2.3% active; purified cruzain, Z-FR-AMC fluorescence, no detergent; AID 1476; Potency, µM, hits mostly inhibitors; also: nearly all actives have a fitted effect of over 40% in size
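Purified cruzain at 1.5 nM, pre-incubated 15 min with compound at room temperature in 100 mM sodium acetate pH 5.5, 5 mM DTT, 0.00005% Triton X-100. Reaction started with 2 uM Z-FR-AMC; AMC fluorescence increase over 60 s gives rate.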
Numbers stand for hits; 0 = inactive; ? = inconclusive; - = no result given. Unless noted, calls follow the shape of the dose curve; as a rule, active = well fitted curve in the direction sought with a large enough effect; inconclusive = small, poorly fitted or top-dose-only effect, or another doubt; inactive = no such curve, though single readings can be large; an effect the other way counts as inactive or inconclusive.

SMILES | Cruzain Triton | NS1 inh | Cruzain noTriton
COc1ccc(NC(=O)c2sc3cc(C(F)(F)F)cnc3c2-c2cccs2)cc1 | 0 | 0 | 0
CC1=NN(C(=O)c2ccncc2)C(=O)[C@@H]1N=Nc1ccc2ccccc2c1 | 0 | 0 | 0
CC(C)(C)OCC1CO1 (stereo unspecified) | 0 | - | 0
O=C(CCc1ccccc1)NC(NC(=S)Nc1ccc(Br)cc1)C(Cl)(Cl)Cl (stereo unspecified) | 0 | 0 | 10µM
CC(C)CNC(=O)c1cc(-c2ccc(Cl)c(Cl)c2)on1 | 0 | 0 | 13µM
C=CCNc1ncnc2c1[nH]c1ccc(Cl)cc12 | ? | 0 | 13µM
Fc1ccc(F)c(C2=NNC(=NCC3CCCO3)SC2)c1 (stereo unspecified) | - | 0 | -
CC(C)(C)NC(=O)COC(=O)c1c2c(nc3ccccc13)CCC2 | - | 0 | -
CCC(=O)Nc1nc(C)c(-c2csc(Nc3cccc(O)c3)n2)s1 | - | 0 | -
CC/C(=N\NC(=O)c1nnn(-c2nonc2N)c1-c1ccc2c(c1)OCO2)c1ccccc1 | - | 0 | -
CC(=O)c1cc2c(ccc3ccccc32)oc1=O | - | 0 | -
Cc1ccc(-c2nnn(CC(=O)Nc3ccc4nn(-c5ccccc5)nc4c3)n2)o1 | 0 | 0 | 10µM
CC1=CC(C)(C)Nc2ccc(CSc3ccccc3)cc21 | 0 | 0 | 0
CCOC(=O)c1c(NC(=O)CNC2CCCCC2)sc(C)c1C | - | 0 | -
Cc1ccc2cccc(NC(=O)c3ccc(-c4ccc(Br)cc4)o3)c2n1 | 0 | - | 0
CN(CCCNC(=O)C1CCN(S(=O)(=O)c2cccc3nsnc23)CC1)Cc1ccccc1 | 0 | 0 | 0
COc1ccc(CCNC(=O)c2cc3c(s2)-c2ccccc2OC3)cc1OC | 0 | - | ?
Cc1cccc(NC(=O)C2CCN(C(=O)[C@@H]3Cc4ccccc4CN3)CC2)c1 | - | 0 | -
COc1ccc(NC2SC(=O)N(C)C2=O)cc1 (stereo unspecified) | - | 0 | -
O=C(NC(=S)Nc1ccc(N2CCOCC2)c(Cl)c1)c1sc2ccccc2c1Cl | 0 | 0 | ?
COc1cc2c(cc1NC(=O)COc1ccc3ccccc3c1)oc1ccccc12 | 0 | 0 | 10µM
COc1ccc(-c2nn(CC(=O)Nc3ccc(Cl)c(Cl)c3)c(=O)c3ccccc23)cc1 | 0 | 0 | 7.94µM
COc1cc2c(cc1NC(=O)C(C)Sc1nc3ccccc3n1C)oc1ccccc12 (stereo unspecified) | 0 | 0 | 25.1µM
Cc1ccc(/C(N)=N/OC(=O)CCC2CCCCC2)cc1 | 0 | 0 | 0
O=C(NCCCO)Nc1ccc2nc(-c3ccco3)c(-c3ccco3)nc2c1 | 13µM | ? | 7.9µM
SMILES | Cruzain Triton | NS1 inh | Cruzain noTriton
CN(C)CC/C=C1/c2ccccc2Sc2c(O)cc(Cl)cc21 | 0 | ? | 25µM
O=[N+]([O-])c1ccc(CCNc2cccc3ccccc23)c([N+](=O)[O-])c1 | 0 | 0 | 25µM
COc1cc(OC)cc(C(=O)NC(=S)Nc2cc3oc4ccccc4c3cc2OC)c1 | 0 | 0 | 3.98µM
COc1cccc(NC(=O)C(NCCc2ccc(S(N)(=O)=O)cc2)c2ccccc2)c1 (stereo unspecified) | - | 0 | -
COc1ccc2c(c1)C1=NN(/C(C)=C/C(C)=O)C(c3ccc(F)cc3)C1CC2 (stereo unspecified) | 0 | 0 | 0
CN(C)CCNC(=O)c1cc2c(s1)-c1ccccc1OC2 | ? | 0 | 10µM
CCCN1CCN(CCCNC(=O)c2cc3c(s2)-c2ccccc2OC3)CC1 | ? | 0 | ?
COc1ccccc1CNC(=O)CSc1nc2nc(C)c(Cc3ccccc3C)c(C)n2n1 | 0 | - | 0
COC(=O)COc1ccc(NC(=O)Cn2nc(-c3ccccc3)c3ccccc3c2=O)cc1 | - | 0 | -
COc1cc(Cl)cc2c1Sc1ccccc1/C2=C/CCN(C)C | 0 | 0 | 0
COc1ccc(S(=O)(=O)N2CCC(C(=O)Nc3ccc(OC)c(OC)c3)CC2)cc1C | - | 0 | -
COc1ccc(CC(=O)Nc2cc3oc4ccccc4c3cc2OC)cc1 | 0 | 0 | 0
O=C(CSc1oc(-c2ccccc2)nc1S(=O)(=O)c1ccccc1)NCC1CCCO1 (stereo unspecified) | - | 0 | -
O=C(NC(=S)Nc1ccccc1N1CCOCC1)c1sc2ccccc2c1Cl | 0 | 0 | 10µM
CCOc1cccc(CNCCCSc2ncccn2)c1 | - | 0 | -
COc1cc(Cl)c(S(=O)(=O)N2CCN(c3c(C)cccc3C)CC2)cc1Cl | 0 | - | 20µM

From PubChem BioAssay
